By AC50 is commonly meant the concentration giving half of the maximal activity seen.

Structures are written as SMILES. Records with an inconclusive call do not appear. Activity calls are given as the source filed them. Rule for the calls, unless noted: active = hit-call score of the fitted dose curve at least 0.9, where 1 is the maximum; inactive = score below 0.9.

For test [1], the target named is Estrogen-related receptor gamma (Homo sapiens) (UniProt P62508). As to the kind of experiment: ATG_ERRg_TRANS: Attagene TRANS-FACTORIAL HepG2 Assay for human Estrogen-Related Receptor gamma (ERRg) (AID 2282977; active = hit-call score of the fitted dose curve at least 0.9, where 1 is the maximum;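 note: hits increase reporter signal over DMSO so potencies reflect activators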). Particulars: HepG2 Attagene TRANS reporter, ERRg transactivation. The method, boiled down:
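Transfect HepG2 with multiple GAL4-UAS reporter transcription units; dose chemicals 24 h; isolate RNA, reverse-transcribe with oligo(dT), PCR-amplify, label with 6-FAM, digest with HpaI; size fragments by capillary electrophoresis. DMSO serves as negative control.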

In test [2] the target is Glucocorticoid receptor (Homo sapiens) (UniProt P04150). As to the kind of experiment: ATG_GR_TRANS: Attagene TRANS-FACTORIAL HepG2 Assay for human Glucocorticoid Receptor (GR) (AID 2282978; active = hit-call score of the fitted dose curve at least 0.9, where 1 is the maximum;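 note: activators score as hits since higher reporter transcript over DMSO is fitted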). Particulars: HepG2 Attagene TRANS GR reporter, mRNA transcription. Put shortly: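 Measurement of GAL4-UAS-driven reporter mRNA in human HepG2 liver cells 24 h post-dosing, using RT-PCR with fluorescent labelling and capillary electrophoresis; the transfected constructs report exogenous NR-GAL4 chimera activity, fitted upward against DMSO.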
Glucocorticoid receptor (Homo sapiens), sequence (P04150 whole entry, looked up, the tested form may be a part): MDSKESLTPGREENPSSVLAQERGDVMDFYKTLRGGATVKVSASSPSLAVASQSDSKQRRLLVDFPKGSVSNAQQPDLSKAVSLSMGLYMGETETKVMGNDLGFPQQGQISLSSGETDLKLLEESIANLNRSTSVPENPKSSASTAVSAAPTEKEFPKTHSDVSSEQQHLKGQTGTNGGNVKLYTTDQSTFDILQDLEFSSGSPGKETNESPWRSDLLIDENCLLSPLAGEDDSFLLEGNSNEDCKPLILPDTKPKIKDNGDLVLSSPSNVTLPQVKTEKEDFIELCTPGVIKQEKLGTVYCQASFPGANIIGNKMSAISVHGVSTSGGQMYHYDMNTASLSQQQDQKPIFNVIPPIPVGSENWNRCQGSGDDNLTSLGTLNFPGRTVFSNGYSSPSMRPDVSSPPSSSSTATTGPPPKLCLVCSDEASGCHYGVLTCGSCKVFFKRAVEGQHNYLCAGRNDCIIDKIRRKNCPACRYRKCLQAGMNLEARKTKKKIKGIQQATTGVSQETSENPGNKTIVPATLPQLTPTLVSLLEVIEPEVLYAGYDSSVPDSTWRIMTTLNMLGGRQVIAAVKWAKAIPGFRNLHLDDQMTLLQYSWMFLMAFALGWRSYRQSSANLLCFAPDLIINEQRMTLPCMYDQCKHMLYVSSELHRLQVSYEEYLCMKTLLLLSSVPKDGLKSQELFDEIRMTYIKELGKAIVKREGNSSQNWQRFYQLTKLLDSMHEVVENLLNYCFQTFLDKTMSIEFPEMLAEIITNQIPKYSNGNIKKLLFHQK

For test [3], the target named is Bile acid receptor (Homo sapiens) (UniProt Q96RI1). As to the kind of experiment: ATG_FXR_TRANS: Attagene TRANS-FACTORIAL HepG2 Assay for Farnesoid X Receptor (FXR) (AID 2282979; active = hit-call score of the fitted dose curve at least 0.9, where 1 is the maximum;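 note: hits raise reporter mRNA above DMSO so AC50 marks FXR activation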). Particulars: HepG2 Attagene TRANS FXR-GAL4 reporter transcription. The method, boiled down:
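Reporter transcripts from transfected HepG2 cells were measured 24 h after dosing, using RT-PCR with capillary electrophoresis of 6-FAM-labelled fragments. The read-out reflects activity of exogenous FXR-Gal4 chimera on GAL4-UAS units, with induction relative to DMSO.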

For test [4], the target named is Hepatocyte nuclear factor 4-alpha (Homo sapiens) (UniProt P41235). Kind of test: ATG_HNF4a_TRANS: Attagene TRANS-FACTORIAL HepG2 Assay for human Hepatocyte Nuclear Factor 4 alpha (HNF4a) (AID 2282982; active = hit-call score of the fitted dose curve at least 0.9, where 1 is the maximum). Particulars: HepG2 HNF4a transactivation reporter, mRNA readout. The method, boiled down:
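Cells used were human HepG2, transiently carrying GAL4-UAS reporter units read out against exogenous NR-GAL4 chimeras. Reporter transcript levels after 24 h dosing were quantified by fluorescent RT-PCR and capillary electrophoresis.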

For test [5], the target named is Transcriptional activator Myb (Homo sapiens) (UniProt P10242). Kind of test: ATG_Myb_CIS: Attagene CIS-FACTORIAL HepG2 Assay for human Myeloblastosis (Myb) Proto-Oncogene Transcription Factor (AID 2282986). Particulars: HepG2 Attagene CIS-FACTORIAL Myb reporter transcription; actives raise or lower the signal. The method, boiled down: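 Fluorescence signals from capillary electrophoresis of RT-PCR-amplified reporter cDNA give the read-out. Cells: HepG2 transfected with multiple cis-regulated reporter units. Exposure lasts 24 hours; DMSO defines baseline for gain or loss of signal.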
Transcriptional activator Myb (Homo sapiens), sequence (P10242 whole entry, looked up): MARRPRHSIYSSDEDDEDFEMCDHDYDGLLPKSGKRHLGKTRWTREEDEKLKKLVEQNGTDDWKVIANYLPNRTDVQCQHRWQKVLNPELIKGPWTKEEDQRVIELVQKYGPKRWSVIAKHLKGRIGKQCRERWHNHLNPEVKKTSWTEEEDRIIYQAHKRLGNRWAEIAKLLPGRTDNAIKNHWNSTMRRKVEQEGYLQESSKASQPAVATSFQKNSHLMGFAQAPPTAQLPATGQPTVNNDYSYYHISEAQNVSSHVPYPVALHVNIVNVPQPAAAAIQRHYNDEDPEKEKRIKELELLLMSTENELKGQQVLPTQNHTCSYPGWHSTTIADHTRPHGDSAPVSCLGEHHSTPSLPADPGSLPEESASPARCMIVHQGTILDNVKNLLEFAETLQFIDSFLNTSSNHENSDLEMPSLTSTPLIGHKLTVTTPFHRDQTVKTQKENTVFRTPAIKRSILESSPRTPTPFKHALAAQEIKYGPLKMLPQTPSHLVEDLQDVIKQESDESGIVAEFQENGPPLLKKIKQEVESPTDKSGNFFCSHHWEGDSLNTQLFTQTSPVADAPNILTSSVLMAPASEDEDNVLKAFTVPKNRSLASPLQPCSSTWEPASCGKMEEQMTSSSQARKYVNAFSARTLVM

Test [6] concerns the target Nuclear respiratory factor 1 (Homo sapiens) (UniProt Q16656). Kind of test: ATG_NRF1_CIS: Attagene CIS-FACTORIAL HepG2 Assay for human Nuclear Respiratory Factor 1 (NRF1) Orphan Gene (AID 2282987). Particulars: HepG2 NRF1 cis-element reporter, Attagene multiplex; actives raise or lower the signal. The method, boiled down:
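Transcriptional reporter readout, one component of a 52-endpoint multiplexed HepG2 panel. Exposure 24 h; mRNA detected via RT-PCR and fluorescent capillary electrophoresis; fitting in both directions against DMSO.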

Test [7] in a line: ATG_NFI_CIS: Attagene CIS-FACTORIAL HepG2 Assay for human Nuclear Factor I (NFI) (AID 2282989). Particulars: HepG2 cis-regulatory reporter, NFI response element transcription; actives raise or lower the signal. The method, boiled down:
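Endogenous TF activity in HepG2 cells transiently transfected with cis-element-driven multiplexed reporter units, read 24 h after dosing. Reporter mRNA quantified by RT-PCR, 6-FAM labelling, HpaI digestion and capillary electrophoresis; bidirectional fit versus DMSO.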

Test [8] has as its target Myc proto-oncogene protein (Homo sapiens) (UniProt P01106). As to the kind of experiment: ATG_Myc_CIS: Attagene CIS-FACTORIAL HepG2 Assay for human Myelocytomatosis (Myc) Proto-Oncogene Transcription Factor (AID 2282990). Particulars: HepG2, Attagene cis-reporter transcription factor activity; actives raise or lower the signal. The method, boiled down: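 HepG2 cells transiently transfected with multiple cis-promoter-driven reporter transcription units, so endogenous TF activity is read. After 24 h compound exposure, reporter mRNA was quantified by RT-PCR, 6-FAM labelling, HpaI digestion and capillary electrophoresis; bidirectional fit versus DMSO.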

A short description of test [9]: ATG_NF_kB_CIS: Attagene CIS-FACTORIAL HepG2 Assay for human Nuclear Factor Kappa B (NF-kB) (AID 2282991). Particulars: HepG2 Attagene cis-factorial NF-kB reporter mRNA; actives raise or lower the signal. Put shortly: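 HepG2, transient multi-reporter transfection, cis promoter elements (endogenous TFs). 24 h exposure. Total RNA → RT → PCR → 6-FAM label → HpaI → CE. Gain/loss vs DMSO.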

The nature of test [10]: ATG_NRF2_ARE_CIS: Attagene CIS-FACTORIAL HepG2 Assay for human Nuclear Factor Erythroid 2 Related Factor 2 (NFR2) response to Antioxidant Response Elements (ARE) (AID 2282992).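 For AC50: reporter mRNA level measured by RT-PCR and capillary electrophoresis fluorescence.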 Particulars: HepG2 Attagene ARE/NRF2 reporter, transcription factor activity; actives raise or lower the signal. Put shortly:
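Transient MRTU transfection of HepG2; 24 h compound exposure; TriZol RNA, RT with oligo(dT), PCR, 6-FAM primer extension, HpaI cut, CE. Bidirectional fit vs DMSO.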

Test [11] in a line: ATG_Oct_MLP_CIS: Attagene CIS-FACTORIAL HepG2 Assay for human Octamer-Binding Transcription Factor (Oct) (AID 2282993). Particulars: HepG2 Attagene cis-factorial Oct reporter, mRNA; actives raise or lower the signal. Put shortly:
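HepG2 cells transiently transfected with cis-element-driven reporter transcription units (endogenous TF activity); 24 h compound exposure. Reporter mRNA quantified by RT-PCR, 6-FAM labelling, HpaI digestion and capillary electrophoresis; bidirectional fit versus DMSO baseline.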

Test [12] addresses Cellular tumor antigen p53 (Homo sapiens) (UniProt P04637). As to the kind of experiment: ATG_p53_CIS: Attagene CIS-FACTORIAL HepG2 Assay for human p53 Transcription Factor (AID 2282994). Particulars: HepG2 p53 cis-element reporter, Attagene mRNA; actives raise or lower the signal. Put shortly: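 HepG2, transient MRTU transfection (cis promoter elements, endogenous TFs); 24 h dosing; RNA isolation, RT-PCR, 6-FAM primer extension, HpaI digest, CE fluorescence; bidirectional fit vs DMSO.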

Test [13] deals with Oxysterols receptor LXR-alpha (Homo sapiens) (UniProt Q13133). Kind of test: ATG_LXRa_TRANS: Attagene TRANS-FACTORIAL HepG2 Assay for human Liver X Receptor alpha (LXRa) (AID 2282980; active = hit-call score of the fitted dose curve at least 0.9, where 1 is the maximum). Particulars: HepG2 Attagene TRANS reporter, LXRa transactivation. The method, boiled down: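 Chemical-induced reporter mRNA measured by RT-PCR with fluorescent labelling and capillary electrophoresis after 24 h dosing of transiently transfected HepG2 cells expressing exogenous NR-Gal4 chimeras; increases scored against DMSO baseline.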
Oxysterols receptor LXR-alpha (Homo sapiens), sequence (Q13133 whole entry, looked up, the tested form may be a part): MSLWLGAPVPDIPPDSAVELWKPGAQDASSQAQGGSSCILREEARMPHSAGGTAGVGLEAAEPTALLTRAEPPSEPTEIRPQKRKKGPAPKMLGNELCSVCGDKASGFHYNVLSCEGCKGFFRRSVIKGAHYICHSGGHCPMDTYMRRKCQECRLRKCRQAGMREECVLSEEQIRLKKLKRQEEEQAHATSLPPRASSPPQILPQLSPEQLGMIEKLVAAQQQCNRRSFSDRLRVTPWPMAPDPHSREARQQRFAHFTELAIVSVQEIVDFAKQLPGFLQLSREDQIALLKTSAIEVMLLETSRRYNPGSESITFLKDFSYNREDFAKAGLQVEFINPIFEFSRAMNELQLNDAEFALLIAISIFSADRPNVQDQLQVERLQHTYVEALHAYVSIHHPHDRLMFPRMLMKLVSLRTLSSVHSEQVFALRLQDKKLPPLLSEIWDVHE

For test [14], the target named is Oxysterols receptor LXR-beta (Homo sapiens) (UniProt P55055). Kind of test: ATG_LXRb_TRANS: Attagene TRANS-FACTORIAL HepG2 Assay for human Liver X Receptor beta (LXRb) (AID 2282981; active = hit-call score of the fitted dose curve at least 0.9, where 1 is the maximum). Particulars: HepG2 Attagene TRANS GAL4-LXRb reporter, mRNA. Put shortly:
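In this TRANS format, exogenous chimeric NR-Gal4 protein activity, not endogenous factors, drives reporter expression in transfected human HepG2 cells. Exposure lasted 24 h; reporter mRNA was read by fluorescent capillary electrophoresis.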

Test [15] is described as follows: ATG_M_32_TRANS: Attagene TRANS-FACTORIAL HepG2 Assay for M32 Transcription Factor (Internal Marker) (AID 2282984; active = hit-call score of the fitted dose curve at least 0.9, where 1 is the maximum;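 note: transcript level of a background control reporter unit measured by RT-PCR and capillary electrophoresis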). Particulars: HepG2 Attagene TRANS M32 internal marker reporter. The method, boiled down:
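Human hepatoma HepG2, transient MRTU transfection, 24 h treatment. RNA → RT-PCR → fluorescent primer extension → HpaI digest (2 h, 37 C) → CE. Positive-direction fit vs DMSO.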

Test [16] concerns the target Nuclear receptor subfamily 4 group A member 2 (Homo sapiens) (UniProt P43354). Kind of test: ATG_NURR1_TRANS: Attagene TRANS-FACTORIAL HepG2 Assay for human Nuclear Receptor Related Protein 1 (NURR1) (AID 2282985; active = hit-call score of the fitted dose curve at least 0.9, where 1 is the maximum). Particulars: HepG2 Attagene TRANS reporter, mRNA readout. The method, boiled down: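 After 24 h chemical dosing, total RNA from transiently transfected HepG2 cells was reverse-transcribed and reporter cDNA PCR-amplified, FAM-labelled and analysed by capillary electrophoresis. Activity fitted in positive direction, DMSO as negative control.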

Test [17] in a line: ATG_M_06_TRANS: Attagene TRANS-FACTORIAL HepG2 Assay for M06 Transcription Factor (Internal Marker) (AID 2282983; active = hit-call score of the fitted dose curve at least 0.9, where 1 is the maximum). Particulars: HepG2 Attagene TRANS M06 internal marker reporter. Put shortly: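 Cells: HepG2, transient multi-reporter transfection. Exposure: 24 h. Detection: RT-PCR, 6-FAM labelling, HpaI digestion (2 h, 37 °C), capillary electrophoresis. Baseline: DMSO.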
The nature of test [18]: BSK_3C_TissueFactor: BioMAP Diversity Plus: 3C Assay for Tissue Factor Biomarker Activity (AID 2282997). Particulars: BioMAP 3C HUVEC, tissue factor biomarker readout; actives raise or lower the signal. The method, boiled down:
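Dosing of human umbilical vein endothelial cells preceded a 24 h incubation. Tissue Factor was then read by ELISA, with increases and decreases both scored relative to DMSO controls.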

The nature of test [19]: BSK_3C_uPAR: BioMAP Diversity Plus: 3C Assay for Urokinase-type plasminogen activator receptor (uPAR) Biomarker Activity (AID 2282998). Particulars: BioMAP 3C HUVEC, uPAR biomarker ELISA; actives raise or lower the signal. Put shortly: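 Primary human umbilical vein endothelial cells, 3C system; surface uPAR measured by ELISA 24 h after dosing. Cytotoxicity via SRB total protein in parallel cultures; bidirectional fit against DMSO.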
Background: ELISA stands for enzyme-linked immunosorbent assay.

Estrogen-related receptor gamma (Homo sapiens), sequence (P62508 whole entry, looked up, the tested form may be a part): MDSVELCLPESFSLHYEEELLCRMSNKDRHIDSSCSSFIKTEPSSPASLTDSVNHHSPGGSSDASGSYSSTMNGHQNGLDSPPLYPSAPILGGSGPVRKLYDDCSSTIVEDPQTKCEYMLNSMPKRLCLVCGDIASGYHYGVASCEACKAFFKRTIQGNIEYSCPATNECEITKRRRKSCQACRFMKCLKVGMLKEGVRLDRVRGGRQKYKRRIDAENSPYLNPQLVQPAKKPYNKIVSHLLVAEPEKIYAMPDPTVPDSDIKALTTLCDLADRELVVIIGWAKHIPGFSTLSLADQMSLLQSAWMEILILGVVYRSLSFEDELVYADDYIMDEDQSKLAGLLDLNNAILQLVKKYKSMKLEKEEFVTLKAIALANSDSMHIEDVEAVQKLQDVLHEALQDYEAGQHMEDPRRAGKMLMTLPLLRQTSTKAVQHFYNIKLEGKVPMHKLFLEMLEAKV
Cellular tumor antigen p53 (Homo sapiens), sequence (P04637 whole entry, looked up): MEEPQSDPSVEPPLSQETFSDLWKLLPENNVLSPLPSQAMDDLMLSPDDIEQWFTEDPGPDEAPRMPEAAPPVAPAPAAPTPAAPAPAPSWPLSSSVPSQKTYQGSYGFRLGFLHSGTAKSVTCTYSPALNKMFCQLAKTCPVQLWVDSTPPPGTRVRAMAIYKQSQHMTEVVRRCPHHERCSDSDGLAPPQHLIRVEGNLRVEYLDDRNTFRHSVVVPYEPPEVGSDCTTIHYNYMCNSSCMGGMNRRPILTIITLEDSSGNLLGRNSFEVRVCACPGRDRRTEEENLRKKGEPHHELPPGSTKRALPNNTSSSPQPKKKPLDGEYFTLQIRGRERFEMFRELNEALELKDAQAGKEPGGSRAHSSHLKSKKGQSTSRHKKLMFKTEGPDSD
Oxysterols receptor LXR-beta (Homo sapiens), sequence (P55055 whole entry, looked up, the tested form may be a part): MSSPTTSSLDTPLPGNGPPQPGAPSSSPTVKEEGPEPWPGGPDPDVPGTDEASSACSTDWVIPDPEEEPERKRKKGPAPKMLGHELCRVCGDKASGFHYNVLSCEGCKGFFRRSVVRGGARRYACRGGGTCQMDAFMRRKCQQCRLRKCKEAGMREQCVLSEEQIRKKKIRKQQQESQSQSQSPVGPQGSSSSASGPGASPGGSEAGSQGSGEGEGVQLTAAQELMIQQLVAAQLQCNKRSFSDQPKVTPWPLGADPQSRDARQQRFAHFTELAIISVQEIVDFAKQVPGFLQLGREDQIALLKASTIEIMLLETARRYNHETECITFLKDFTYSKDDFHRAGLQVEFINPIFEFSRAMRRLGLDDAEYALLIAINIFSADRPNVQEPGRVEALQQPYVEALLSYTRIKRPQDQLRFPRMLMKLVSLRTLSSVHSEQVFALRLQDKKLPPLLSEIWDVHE
Myc proto-oncogene protein (Homo sapiens), sequence (P01106 whole entry, looked up): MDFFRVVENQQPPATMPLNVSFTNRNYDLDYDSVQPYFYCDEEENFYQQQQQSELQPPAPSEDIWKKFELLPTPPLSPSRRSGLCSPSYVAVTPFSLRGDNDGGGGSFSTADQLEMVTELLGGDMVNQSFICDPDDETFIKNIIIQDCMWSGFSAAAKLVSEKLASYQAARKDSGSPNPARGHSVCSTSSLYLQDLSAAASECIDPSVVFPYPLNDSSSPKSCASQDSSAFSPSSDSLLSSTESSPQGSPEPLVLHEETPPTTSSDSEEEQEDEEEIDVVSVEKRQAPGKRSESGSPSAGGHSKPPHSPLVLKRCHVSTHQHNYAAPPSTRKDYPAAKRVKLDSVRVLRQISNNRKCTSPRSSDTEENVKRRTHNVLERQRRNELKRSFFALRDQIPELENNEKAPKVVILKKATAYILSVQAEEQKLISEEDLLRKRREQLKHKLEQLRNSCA
Hepatocyte nuclear factor 4-alpha (Homo sapiens), sequence (P41235 whole entry, looked up, the tested form may be a part): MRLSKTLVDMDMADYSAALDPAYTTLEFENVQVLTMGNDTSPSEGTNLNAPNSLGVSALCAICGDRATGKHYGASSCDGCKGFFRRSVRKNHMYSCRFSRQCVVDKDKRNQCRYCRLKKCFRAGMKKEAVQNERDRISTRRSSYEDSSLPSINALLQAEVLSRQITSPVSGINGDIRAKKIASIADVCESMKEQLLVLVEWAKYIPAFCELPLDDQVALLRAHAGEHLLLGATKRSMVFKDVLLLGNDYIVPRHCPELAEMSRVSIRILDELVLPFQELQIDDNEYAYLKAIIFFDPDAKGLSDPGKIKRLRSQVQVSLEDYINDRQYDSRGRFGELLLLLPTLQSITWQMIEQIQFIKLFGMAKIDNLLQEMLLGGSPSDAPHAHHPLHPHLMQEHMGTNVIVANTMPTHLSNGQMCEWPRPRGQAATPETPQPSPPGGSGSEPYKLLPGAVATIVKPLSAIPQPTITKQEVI
Nuclear receptor subfamily 4 group A member 2 (Homo sapiens), sequence (P43354 whole entry, looked up): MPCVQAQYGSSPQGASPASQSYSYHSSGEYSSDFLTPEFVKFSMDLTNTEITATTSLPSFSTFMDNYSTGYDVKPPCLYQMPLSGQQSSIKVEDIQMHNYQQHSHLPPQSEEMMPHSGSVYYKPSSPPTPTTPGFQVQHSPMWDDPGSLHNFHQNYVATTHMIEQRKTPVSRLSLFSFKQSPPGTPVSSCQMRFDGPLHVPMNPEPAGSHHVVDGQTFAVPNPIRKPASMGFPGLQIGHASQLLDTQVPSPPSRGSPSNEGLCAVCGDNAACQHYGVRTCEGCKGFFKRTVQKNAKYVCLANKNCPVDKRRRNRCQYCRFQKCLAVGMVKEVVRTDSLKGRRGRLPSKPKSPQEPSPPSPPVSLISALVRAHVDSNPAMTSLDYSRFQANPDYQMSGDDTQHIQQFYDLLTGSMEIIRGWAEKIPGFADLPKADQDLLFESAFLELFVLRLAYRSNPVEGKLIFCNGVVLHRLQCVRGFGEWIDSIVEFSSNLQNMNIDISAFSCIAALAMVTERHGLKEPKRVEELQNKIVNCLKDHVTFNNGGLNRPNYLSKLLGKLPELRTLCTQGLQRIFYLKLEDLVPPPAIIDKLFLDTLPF

In the case of `CC(=O)OC1CCCCC1`, the result in test [1], in test [2], in [3], in test [4], in [5] and in test [6] was inactive. Further, the compound was called inactive in [7], in test [8], in [9], in test [10], in test [11] and in test [12].

Regarding `CC1C(C)(C)C2=C(C(=O)CCC2)C1(C)C` (centres undefined), the compound was classed as inactive in [1], in [2], in [13], in test [14], in [15] and in test [5]. The compound was called inactive in [6], in test [7], in test [8], in test [10], in test [11] and in [12].

As to `CC1=CC(C)C(C=O)CC1` (centres undefined), the compound was classed as inactive in test [1], in test [2], in [13], in test [14], in test [4] and in test [15]. For the same compound, the call in [16], in test [5], in [7], in test [8], in [9] and in test [11] was inactive. For the same compound, in test [12], the call was inactive. In addition, in [10], the AC50 is 14.1 µM (active).

For the compound `CC(C)c1cccc(C(C)C)c1N`, the compound was called inactive in test [1], in test [2], in test [13], in [14], in test [4] and in [17]. Also, the compound was called inactive in test [15], in test [16], in test [5], in test [6], in test [7] and in test [8]. Further, the call in test [9], in test [10], in test [11], in test [12], in test [18] and in test [19] was inactive.

In the case of `O=C(O)c1cc(O)c2ccccc2c1O`, the compound was called inactive in [1], in [2], in test [13], in [14], in [4] and in test [17]. Also, the call in test [15], in test [6], in test [7], in [11] and in test [12] was inactive. Moreover, the AC50 in test [5] is 57.4 µM (active); in test [8], 43.6 µM (active); in test [10] it was 7.34 µM (active).

As to `Cn1ccnc1`, the outcome in [1], in [2], in test [3], in test [13], in test [4] and in [15] was inactive. Further, the call in test [16], in [5], in test [6], in test [7], in [8] and in test [9] was inactive. Besides, the result in test [10], in [11] and in [12] was inactive.

`CCC1(C)C(=O)N(Cl)C(=O)N1Cl` (centres undefined): the result in test [1], in test [2], in test [4], in test [16], in test [5] and in [8] was inactive. Also, the compound was called inactive in [9], in test [12], in test [18] and in [19]. The figures for the AC50 in test [7], in test [10] and in [11] were 60.6 µM (active), 27.1 µM (active) and 27.4 µM (active), respectively.

On to `C=C(C)OC(C)=O`, for which the result in test [1], in [2], in test [13], in test [14], in [4] and in test [17] was inactive. Also, the call in test [15], in test [5], in test [6], in test [7], in [8] and in [9] was inactive. The result in test [10], in test [11] and in [12] was inactive.

For `CCCCC(CC)COC(=O)/C=C/c1ccc(OC)cc1` (centres undefined), the compound was called inactive in [1], in test [2], in [13], in [4], in [17] and in [15]. Besides, the outcome in test [16], in test [5], in test [6], in test [7], in test [8] and in [10] was inactive. Besides, the compound was called inactive in test [11] and in test [12].

`COC(=O)CC(C)CCC=C(C)C` (centres undefined): the call in [1], in test [2], in [3], in test [13], in [14] and in test [4] was inactive. In addition, the compound was called inactive in test [15], in [5], in test [6], in test [7], in test [8] and in [12].
